Screening data (PubChem)
Lmaj promast = inhibitors of Leishmania major promastigote growth; Leishmania major promastigotes, resazurin fluorescence viability; inhibition, % at 10 µM; 200,000 tested, 9% active; AID 1063; in the data active = inhibition above about 50%;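 note: promastigotes grown with compound for 44 hours at 28 °C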
ROMK mod = human ROMK K+ channel modulation, primary screen | P48048 | 130,000 tested, 2% active | B-score at 10 µM | Tet-inducible ROMK, thallium flux fluorescence; actives lie on both sides;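 active = signal ratio slope over the read window, or its plate-corrected B-score, at least 3 SD from the plate mean, either direction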;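 note: B-score of the F/F0 ratio slope over 7 to 12 s after thallium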
Insulin prom up = MIN6 insulin promoter up-regulation. MIN6 insulin promoter-GFP reporter, high-content imaging; active compounds read high. z-score at 5 µM. 190,000 tested, 0.3% active. AID 1625;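 active = z-score above 3 at 5 µM with at least 500 cells counted in the well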
KCC2 mod = KCC2 (human) Cl- transport modulation | B-score of Tl+ flux slope (higher = more flux/activation; lower = inhibition) at 10 µM | 190,000 tested, 2.2% active | KCC2 cells, thallium flux FluoZin-2 fluorescence | Q9H2X9;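 active = thallium flux slope and its plate-corrected score both differing from the plate sample mean at a set confidence after two filtering rounds, in either direction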;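 note: slope of fluorescence scaled to starting intensity during 10 to 20 s after thallium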
Target sequence (Q9H2X9 whole entry, looked up): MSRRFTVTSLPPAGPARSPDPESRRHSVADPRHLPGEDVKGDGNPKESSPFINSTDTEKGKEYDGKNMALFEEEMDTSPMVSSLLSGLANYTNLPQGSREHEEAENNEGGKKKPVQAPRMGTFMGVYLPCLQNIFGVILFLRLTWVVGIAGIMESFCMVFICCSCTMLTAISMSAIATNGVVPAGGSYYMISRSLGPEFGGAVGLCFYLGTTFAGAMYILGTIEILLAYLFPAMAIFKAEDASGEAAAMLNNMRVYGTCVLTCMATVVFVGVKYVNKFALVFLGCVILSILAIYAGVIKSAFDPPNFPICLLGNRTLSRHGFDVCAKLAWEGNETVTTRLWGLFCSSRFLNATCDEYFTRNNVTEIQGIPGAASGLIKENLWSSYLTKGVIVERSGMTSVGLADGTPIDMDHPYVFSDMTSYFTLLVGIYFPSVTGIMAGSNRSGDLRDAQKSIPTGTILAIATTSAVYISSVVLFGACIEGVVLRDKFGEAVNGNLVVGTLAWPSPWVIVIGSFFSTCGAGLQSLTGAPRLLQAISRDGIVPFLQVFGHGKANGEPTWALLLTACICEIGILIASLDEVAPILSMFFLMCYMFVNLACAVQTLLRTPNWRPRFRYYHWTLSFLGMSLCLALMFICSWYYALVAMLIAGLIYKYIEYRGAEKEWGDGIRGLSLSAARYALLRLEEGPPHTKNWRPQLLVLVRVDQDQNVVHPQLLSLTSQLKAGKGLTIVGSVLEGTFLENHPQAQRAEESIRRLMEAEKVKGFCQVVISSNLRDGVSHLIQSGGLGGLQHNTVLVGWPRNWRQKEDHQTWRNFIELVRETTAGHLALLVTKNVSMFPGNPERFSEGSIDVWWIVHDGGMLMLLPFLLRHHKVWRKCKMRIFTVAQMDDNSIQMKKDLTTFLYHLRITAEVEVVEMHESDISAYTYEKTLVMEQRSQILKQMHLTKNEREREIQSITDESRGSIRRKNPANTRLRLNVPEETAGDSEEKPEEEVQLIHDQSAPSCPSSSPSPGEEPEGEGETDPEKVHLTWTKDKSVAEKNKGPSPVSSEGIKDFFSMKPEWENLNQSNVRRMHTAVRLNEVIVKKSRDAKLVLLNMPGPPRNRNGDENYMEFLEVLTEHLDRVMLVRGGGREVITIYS
INS promoter inh = TRM-6 insulin promoter activity inhibition. AID 1273. TRM-6 cells (human fetal islet line), insulin promoter-eGFP reporter, imaging; reporter expression induced with tamoxifen. 130,000 tested, 0.9% active. inhibition, % at 2 µM;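 active = inhibition above the mean plus 3 SD, with well images judged a real hit on visual review, cut at about 60% in these data, passing the limit was not always enough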
WT yeast gro inh = growth inhibition of WT yeast, mitochondrial fusion screen | mitochondrial fusion phenotypic screen, WT strain | inhibition, % at 10 µM | 190,000 tested, 2.1% active; in the data active = inhibition above about 58%; tested in S. cerevisiae
* = called active by the depositor; ? = inconclusive; . = no result given. Compounds with a hit are over-represented: about 12% of the library has one in this group of screens.

SMILES | Lmaj promast | ROMK mod | Insulin prom up | KCC2 mod | INS promoter inh | WT yeast gro inh
CC(=O)Nc1ccc(OC/C=C(\C)Cl)cc1 | -2.3 | -0.0718 | 0.68 | . | -57.1 | 9.4
O=C(NCc1ccccc1)N1CCN(c2ccc(Cl)c(Cl)c2)CC1 | -0.8 | -0.832 | -1.28 | 0.136 | . | -14.7
O=S(=O)(NCc1ccccc1)c1cccc(S(=O)(=O)N2CCOCC2)c1 | -2.0 | -0.18 | -0.55 | . | 50.0 | 0.3
COc1ccc(C2Oc3ccccc3C3=C2C(c2cccs2)n2ncnc2N3)cc1 (stereo not drawn) | 69.1* | -1.94 | 1.57 | -2.82 | 17.2 | 20.4
O=C(NCc1ccco1)NC1CCCCC1 | -0.8 | 0.905 | . | 0.531 | -60.0 | -9.7
COc1ccc(CNC(=O)/C=C/c2ccc(S(=O)(=O)NCc3ccco3)cc2)cc1OC | 67.7* | 0.0457 | -0.38 | 0.0793 | 50.0 | -11.6
C=CCNCCOCCOc1ccc(Cl)cc1C(C)(C)C | 99.5* | -0.249 | 0.62 | 1.26 | 6.7 | 35.8
CC(C(O)c1ccc(O)cc1)N1CCC(Cc2ccccc2)CC1 (stereo not drawn) | 95.6* | -1.48 | -0.2 | 0.25 | -40.0 | 41.9
COc1ccc(Cl)cc1-c1nc(-c2ccncc2)no1 | 6.8 | -0.019 | 0.45 | -1.48 | 81.0* | 15.6
O=C(Nc1cc(Cl)ccc1Oc1ccccc1)c1ccccc1F | 1.8 | . | 1.27 | 0.677 | . | 57.9
CCN1C(=O)C2(SC(NC(C)=O)=NN2C(C)=O)c2cc(C)cc(C)c21 (stereo not drawn) | 70.5* | 0.174 | 0.95 | 0.558 | 0.0 | 18.1
CC1(C)Oc2ccc(/C=C/C(=O)N3CCOCC3)c(O)c2C(N2CCOCC2)C1O (stereo not drawn) | -7.0 | 0 | 0.33 | -0.563 | -12.5 | -7.1
COc1ccc2cc(CCNC(=O)c3ccc(Br)o3)c(=O)[nH]c2c1 | -1.6 | . | 0.8 | 0.195 | . | -8.0
Cc1cc(C(=O)CSc2nn3c(=O)c(C(C)(C)C)nnc3s2)c(C)n1C1CC1 | 11.9 | 0.909 | -1.28 | -0.13 | . | -10.9
O=C(N/N=C/c1ccncc1)c1cc([N+](=O)[O-])cc([N+](=O)[O-])c1 | 95.8* | 0.488 | -0.36 | 1.33 | 18.2 | -11.3
Cc1cc(=O)oc2cc(Oc3ccc([N+](=O)[O-])cc3C(F)(F)F)ccc12 | -4.0 | . | . | 0.133 | -18.2 | .
CC1CCc2nc(NC(=O)CN3CCN(c4ccc(F)cc4)CC3)sc2C1 (stereo not drawn) | 42.2 | -2.3 | . | -0.771 | -2.8 | 67.1*
O=C(O)C1CC(=O)N(c2ccc(OCc3ccccc3Cl)cc2)C1 (stereo not drawn) | -4.7 | . | 0.22 | -0.839 | -10.8 | 1.0
COc1cc(S(=O)(=O)N2CCN(c3ccc(F)cc3)CC2)ccc1Cl | -0.8 | -1.4 | -0.05 | 0.76 | . | 28.1
O=C(O)C1CC1C(=O)N1CCN(c2ccc(Cl)c(Cl)c2)CC1 (stereo not drawn) | 87.8* | -0.335 | 0.57 | 0.249 | -241.7 | -2.8
Cc1c(Cl)cccc1NC(=S)NC1CCN(Cc2ccccc2)CC1 | 85.6* | -2.47 | -0.2 | -1.76 | 5.9 | 7.8
N#Cc1nc(-c2cccc(Cl)c2)oc1NCc1cccnc1 | 99.7* | -0.366 | . | 1.65 | 0.0 | 9.6
CCOC(=O)CSc1nc2c(sc3ccccc32)c(=O)n1CCCN1CCOCC1 | 100.0* | -0.631 | 0.01 | -1.23 | 2.6 | 2.7
CC(C(=O)N1CCOCC1)N1C(=O)c2cccc3cccc(c23)C1=O (stereo not drawn) | 0.6 | 0.185 | 0.42 | 0.959 | . | -1.3
COC(=O)c1c(C)oc(C)c1S(=O)(=O)N(Cc1ccccc1)C(C)C | . | . | . | -0.777 | . | .
SMILES | Lmaj promast | ROMK mod | Insulin prom up | KCC2 mod | INS promoter inh | WT yeast gro inh
OC1(C2(O)CC(c3ccccc3)ON2)CCCCC1 (stereo not drawn) | 3.6 | -0.975 | -0.7 | -0.978 | 28.6 | -9.3
CCN1CCN(/C=N/c2nc(C)cs2)CC1 | 0.2 | 0.0811 | . | . | -42.9 | -12.5
Cn1nnnc1SCC(=O)N1CCN(C(=O)c2ccco2)CC1 | -4.7 | 0.524 | 0.63 | 0.225 | 16.7 | 2.4
CC1CCCC(n2c(=S)[nH]c3ccccc3c2=O)C1C (stereo not drawn) | 21.8 | . | 1.1 | 28.7* | 7.0 | 1.4
CCCCN(CC)Cc1ccc(CNC(=S)Nc2ccccc2F)o1 | 6.0 | -0.754 | 0.18 | -0.829 | . | 2.1
CCNc1ccc(Br)cc(C(=O)/C=C/c2ccc(Cl)cc2Cl)c1=O | 97.8* | . | ? | 0.688 | -25.0 | -3.5
COC(=O)[C@@]1(Cc2ccc(F)cc2)[C@H]2c3cc(C(=O)N4CCCC4)n(Cc4ccc(C(F)(F)F)nc4)c3C[C@H]2CN1C(=O)c1ccccc1 | 87.3* | 0.165 | -0.78 | 1.45 | 5.0 | 19.3
C=CCNCCOCCSc1ccc(Cl)cc1 | 98.9* | -0.0625 | -0.27 | 0.671 | 8.3 | 12.7
O=C(NCCNC1CCN(Cc2ccccc2)CC1)c1cccs1 | 88.3* | -1.81 | 2.06 | -0.78 | -34.5 | -0.2
